# Bioassay records as filed in PubChem.
# Sfp PPTase inh: qHTS Assay for Inhibitors of Bacillus subtilis Sfp phosphopantetheinyl transferase (PPTase); 4'-phosphopantetheinyl transferase ffp (Bacillus subtilis), Q9F4F7; Biochemical Sfp PPTase activity, qHTS; Potency, µM, actives largely listed as inhibitors; 3.5% of 310,000 active; AID 1490, 2009;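 further: the enzyme is Sfp with the accession as filed and its product quenches rhodamine fluorescence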
#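 Fluorescence-quenching assay with 15 nM Sfp, 5 uM rhodamine-CoA and 12.5 uM BHQ-2-labelled ybbR peptide in pH 7.6 Hepes/MgCl2 buffer. Enzyme was pre-incubated with compound for 15 min at room temperature. Rate was taken from the 30-min fluorescence change (525/598 nm).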
# KDM4E inh: qHTS Assay for Inhibitors of Human Jumonji Domain Containing 2E (JMJD2E); Potency, µM (series often up to 57.1 µM), most hits filed as inhibitors; JMJD2E catalytic domain, FDH-coupled NADH fluorescence (FDH is formaldehyde dehydrogenase); AID 2147, 2009; 1.6% of 230,000 active; active means well fitted inhibition curve with a large enough effect, not every such curve was filed as active; inconclusive means small, poorly fitted or top-dose-only effect, or another doubt; inactive means no such curve, though single readings can be large or run the other way; further: nearly all actives have a fitted effect of over 50% in size
# miR-21 act: qHTS Assay for Modulators of miRNAs and/orActivators of miR-21. HeLa miR-21 FLuc reporter, luciferase, 48 h. Potency, µM (titrated, usually from 38.3 µM), actives largely listed as activators. 340,000 tested, under 10 active;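 further: miR-21 action dims this reporter so a rising signal means less miR-21 action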
#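 Luminescence from a firefly luciferase reporter carrying a miR-21 binding site downstream, stably expressed under a CMV promoter in HeLa cells that make miR-21 endogenously, reports miRNA modulation after 48 h compound exposure up to approximately 40uM final.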
# G9a inh: qHTS Assay for Inhibitors of Histone Lysine Methyltransferase G9a; Histone-lysine N-methyltransferase EHMT2 (Homo sapiens), Q96KQ7; G9a H3K9 monomethylation, AlphaScreen, 2 h; Potency, µM (top dose mostly 102 µM), hits mostly inhibitors; 8.8% of 350,000 active; further: nearly all actives have a fitted effect of over 75% in size
#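 Enzyme 20 nM + cpd, 15 min RT; add b-H3K9 pep 500 nM / SAM 20 uM; 2 h RT; anti-H3K9me1 Ab 0.5 ug/mL + SA donor / anti-rabbit acceptor beads 20 ug/mL each, 10 min; AlphaScreen read.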
# Lamin A splicing: qHTS Assay for Modulators of Lamin A Splicing | HeLa LMNA splicing GFP/RFP minigene ratio, 48 h | Potency, µM (titrated, usually from 46.1 µM), most hits filed as inhibitors | 0.01% of 200,000 active; active means well fitted inhibition curve with a large enough effect in the signal ratio, with a control signal flat, not every such curve was filed as active; inconclusive means small, poorly fitted or top-dose-only effect, or effect the other way, or a change in a side signal; the % refers to the signal ratio
#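 S3 HeLa stable clones carrying a lamin A-EGFP splicing minigene plus DsRed2 were seeded at 600 cells/well in Opti-MEM with 2% FBS, pin-dosed and incubated 48 h at 37°C. Acumen cytometry (488 nm) gave the GFP/RFP total-intensity ratio.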
# ALDH1A1 inh: qHTS Assay for Inhibitors of Aldehyde Dehydrogenase 1 (ALDH1A1); 7.3% of 220,000 active; Potency, µM (series often up to 75.3 µM), actives largely listed as inhibitors; AID 1030, 2008; Aldehyde dehydrogenase 1A1 (Homo sapiens), P00352; Purified ALDH1A1, NADH fluorescence, propionaldehyde substrate; active means well fitted inhibition curve with a large enough effect, not every such curve was filed as active; inconclusive means small, poorly fitted or top-dose-only effect, or another doubt; inactive means no such curve, though single readings can be large or run the other way
# Target sequence (P00352 whole entry, looked up): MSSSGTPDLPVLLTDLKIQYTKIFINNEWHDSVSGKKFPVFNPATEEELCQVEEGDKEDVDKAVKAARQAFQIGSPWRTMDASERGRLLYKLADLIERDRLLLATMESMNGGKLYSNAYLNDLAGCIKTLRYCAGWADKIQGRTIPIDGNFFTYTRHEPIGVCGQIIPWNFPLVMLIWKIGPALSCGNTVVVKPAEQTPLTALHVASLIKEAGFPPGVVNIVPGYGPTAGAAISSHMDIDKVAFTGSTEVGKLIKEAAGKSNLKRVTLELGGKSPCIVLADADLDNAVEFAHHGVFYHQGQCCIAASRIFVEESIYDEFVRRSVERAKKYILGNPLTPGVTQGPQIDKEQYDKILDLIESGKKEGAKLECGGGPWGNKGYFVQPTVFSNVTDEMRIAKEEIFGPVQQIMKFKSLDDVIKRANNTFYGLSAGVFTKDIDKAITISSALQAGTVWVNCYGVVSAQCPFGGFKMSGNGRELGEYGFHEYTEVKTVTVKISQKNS
# Numbers stand for hits; 0 = inactive; ? = inconclusive; - = no result given; [ ] = remark or other dose. Shown are actives, neighbours in structure and some others; about 13% of the full set was active somewhere. Unless noted, the call rests on the fitted dose curve; in most records, active means well fitted curve in the direction sought with a large enough effect; inconclusive means small, poorly fitted or top-dose-only effect, or another doubt; inactive means no such curve, though single readings can be large; an effect the other way counts as inactive or inconclusive.
SMILES,Sfp PPTase inh,KDM4E inh,miR-21 act,G9a inh,Lamin A splicing,ALDH1A1 inh
CCC1CCc2c(sc(NC(=O)C3c4ccccc4Oc4ccccc43)c2C#N)C1 (configuration not stated),-,-,0,0,-,-
Cc1cc(C(=O)O)ccc1-c1ccc(/C=C2\NC(=O)N(Cc3ccccc3Cl)C2=O)o1,13µM,0,0,25µM,-,0
COc1ccc(NC(=O)c2ccc3c(=O)n(Cc4ccco4)c(=S)[nH]c3c2)c(OC)c1,0,0,0,0,0,0.89µM
Nc1ccc(S(=O)(=O)NC2(C(F)(F)F)NC(=O)N(c3cccc(Cl)c3)C2=O)cc1 (configuration not stated),-,-,0,0,-,-
O=C(O)c1ccc(/C=C2\SC(=S)N(NC(=O)c3ccccc3)C2=O)cc1,0,-,0,?,-,-
COc1cc(C)ccc1OCCCOc1c(Cl)cccc1Cl,0,0,0,0,0,0
C=CCSC1=N/C(=C\c2ccc(C)o2)C(=O)S1,?,0,0,22µM,0,?
O=C(NNC1CC(=O)N(c2ccc(Cl)cc2)C1=O)c1ccco1 (configuration not stated),0,0,0,0,?,0
COc1ccc2c(c1)C(C)CC(C)(C)N2C(=O)Nc1ccccc1 (configuration not stated),0,-,0,22µM,-,-
Cc1ccc(Cl)cc1-n1nnc(-c2nc(-c3ccc4c(c3)OCO4)no2)c1C,-,-,0,0,-,-
COc1ccc(/C(=N/O)C(C)(C)NO)cc1,?,0,0,13µM,0,0
CCOC(=O)c1c(C)[nH]c(C(=O)C(C)Cl)c1C (configuration not stated),0,0,0,0,?,22µM
Cc1cc(=O)oc2cc(NC(=S)NCc3ccccn3)ccc12,0,?,0,39.8µM,-,?
C=CCOc1ccc(C2c3c(oc4ccccc4c3=O)C(=O)N2CCCN2CCOCC2)cc1 (configuration not stated),0,?,0,50µM,0,18µM
CN(C)c1cc[n+](CC(=O)c2ccc(OC(F)F)cc2)cc1,0,0,0,0[12.7 µM],-,-
NC(=O)[C@@H]1CCCCNc2c(F)cc([N+](=O)[O-])cc2C(=O)N[C@@H](CC(=O)O)C(=O)NCC(=O)N1,0,0,0,?,0,0
CCC1CO/C(=C(\C(Cl)=C(Cl)Cl)[N+](=O)[O-])N1 (configuration not stated),0,0,0,79µM,-,0
Cc1nn(Cc2ccccc2)c2c1C(c1cccnc1)C(C#N)=C(N)O2 (configuration not stated),0,?,0,50.1µM,0,7.94µM
O=C(/C=C/c1ccco1)c1ccc(NC(=O)C23CC4CC(CC(C4)C2)C3)cc1,3.5µM,32µM,0,4.5µM,0,25µM
Clc1ccc(-c2ncc3ccccn23)cc1,0,0,0,0,-,?
CC1CN(C(=O)CCNS(=O)(=O)c2ccc(Br)cc2)CC(C)O1 (configuration not stated),-,-,-,0,-,-
O=C(CCC(=O)N1CCOc2ccc(Cl)cc21)NCCCN1CCN(c2ccccc2F)CC1,0,-,0,89µM,-,-
CCC(C)NCCCOc1cc(Cl)ccc1Cl (configuration not stated),?,?,0,7.9µM,0,?
O=C(c1cnn(-c2ccccc2)c1)c1cc(F)ccc1O,0,-,0,0,-,-
O=S(=O)(NNC(=S)Nc1ccc(S(=O)(=O)Nc2ncccn2)cc1)c1ccc(Br)cc1,0,-,0,0,-,-
SMILES,Sfp PPTase inh,KDM4E inh,miR-21 act,G9a inh,Lamin A splicing,ALDH1A1 inh
CCCCCn1c(SC(C)C(C)=O)nc2c1c(=O)[nH]c(=O)n2C (configuration not stated),0,0,0,0,0,?
COc1ccc(-c2nc3c(c4c2C[C@H](c2ccccc2)OC4)CN(C(=O)NCc2ccco2)CC3)c(C)c1,0,0[11.4 µM],-,-,?,1.8µM
COc1ccc(N(C)C(=O)C2CCN(S(=O)(=O)c3cccc4nonc34)CC2)cc1,0,-,0,0,-,-
c1ccc(NCc2nc3ccccc3n2CCOc2ccccc2)cc1,0,0,0,?,?,0
Cc1ccc(C)n1-c1sc2c(c1C(=O)O)CCCC2,0,0,0,45µM,?,28µM
Cc1ccc(-c2csc(N/N=C/c3ccco3)n2)cc1,89µM,0,0,?,0,0
Cc1ccc2cc(C(c3nnnn3Cc3ccccc3)N3CCc4ccccc43)c(=O)[nH]c2c1 (configuration not stated),0,0,0,0[12.7 µM],0,17.8µM
CCCCCCNC(=O)Nc1ccc(S(=O)(=O)Nc2ccc(CCNC[C@H](O)COc3ccc(O)cc3)cc2)cc1,25.1µM,?,-,-,-,0
O=C(NCc1cccc(F)c1)C1CCN(C(=O)c2sccc2-n2cccc2)CC1,0,0,0,0,-,5µM
CC/C(C)=N/Nc1nc2c(c(=O)[nH]c(=O)n2C)n1CCc1ccccc1,?,?,0,56µM,?,?
CCCOc1ccc(N2C(=O)C3ON(c4ccccc4)C(c4ccc(O)c(OC)c4)C3C2=O)cc1 (configuration not stated),0,0,0,50µM,0,32µM
CCC(C)c1ccc(OCC(=O)Nc2ccc3c(c2)C(=O)NC3=O)cc1 (configuration not stated),0,-,0,0,-,-
COc1cc2[nH]c(=S)n(Cc3ccco3)c(=O)c2cc1OC,0,0,0,3.5µM,0,0.79µM
C/C(=N\NC(N)=S)c1ccc(-n2ccnc2)cc1,79.4µM,0,0,?,-,-
CC(C)COc1ccc(C(=O)N(CC(=O)Nc2ccccc2C(F)(F)F)Cc2ccco2)cc1,-,-,-,0[2.33 µM],-,-
COc1ccc(OC)c(CNc2ncnc3onc(C)c23)c1,-,-,0,0,?,-
CCOC(=O)c1c(C)[nH]c(C)c1C(=O)CN1C(=O)NC2(CCCCCC2)C1=O,-,-,-,22µM,-,-
CCOc1cc(C=O)cc(N=Nc2cccc([N+](=O)[O-])c2)c1O,0,-,0,45µM,-,-
Cc1cc(C)cc(N2CCn3c2nc2c3c(=O)n(Cc3c(F)cccc3Cl)c(=O)n2C)c1,-,-,0,0,0,-
COc1cccc(Cn2c(=O)cnc3cnc(Nc4ccccc4)nc32)c1,0,-,-,0[0.501 µM],?,0
O=[N+]([O-])c1cc2c(cc1C=Nc1ccccc1)OCO2,0,0,0,?,0,?
Nc1c(C(=O)NC2CCCC2)c2nc3ccccc3nc2n1N,31.6µM,0,0,50.1µM,0,0
CCOC(=O)C1C(O)=CC(=O)CC1c1ccccc1 (configuration not stated),-,-,-,0[2.33 µM],-,-
O=C(O)c1cc(-c2cccnc2)nc2ccccc12,0,0,0,0,-,-
CCOC(=O)/C(=C/C=C1\Sc2cc(C)c(C)cc2N1CC)C(C)=O,16µM,0,0,0,?,?
